Laboratory results taken from PubChem BioAssay (NCATS).
Records with an inconclusive call do not appear. Active and inactive are the calls of the source. Unless noted, calls follow the shape of the dose curve; as a rule, active = well fitted curve in the direction sought with a large enough effect; inconclusive = small, poorly fitted or top-dose-only effect, or another doubt; inactive = no such curve, though single readings can be large; an effect the other way counts as inactive or inconclusive.

Assays:
[1] = target: Mitogen-activated protein kinase 10 (Mus musculus) (UniProt Q61831); assay: JNK3 AlphaScreen Assay (AID 530; active = well fitted curve in either direction with a large enough effect, not every such curve was filed as active;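 also: kinase came from lysate of stimulated human HepG2 cells; signal reports phosphorylation of biotinylated GST-cJun 1-79 at Ser73 with 10 µM ATP; % is scaled to controls: 0 for no effect and ±100 for the full control effect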)
Outline: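 Room-temperature AlphaScreen kinase assay; pre-activated HepG2 lysate as JNK3 source, biotin-GST-cJun(1-79) substrate, 10 uM ATP, compound 15 min preincubation.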

[2] = Cell Viability - N2a (AID 540); conditions: N2a mouse neuroblastoma cell viability; activity change, negative = cytotoxicity: at 92.2 µM (top of the series);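 also: plate controls were DMSO alone for no effect and tamoxifen control for full effect; nearly all actives have a fitted effect of over 45% in size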
Outline: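 Mouse neuroblastoma N2a cells (1500/well) were preincubated 5 hr at 37 °C, then exposed to compounds for 40 hr at 37 °C in complete medium. Viability was read as intracellular ATP by CellTiter-Glo luminescence; AC50 from Hill fits.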

[3] = Cell Viability - NIH 3T3 (AID 541); conditions: NIH 3T3 cell viability, qHTS; activity change, negative = cytotoxicity: at 92.2 µM (top of the series);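 also: plate controls were DMSO alone for no effect and tamoxifen positive control for full effect; nearly all actives have a fitted effect of over 25% in size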
Outline: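 NIH 3T3 mouse embryo fibroblasts (1000 cells/well) were plated in complete medium and treated with compound for 40 hr at 37 °C. Viability was read as intracellular ATP by CellTiter-Glo luminescence; AC50 values came from Hill-equation fits of concentration-response data.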

[4] = Cell Viability - HUV-EC-C (AID 542); also: % is scaled to controls: 0 for no effect and ±100 for the full control effect; nearly all actives have a fitted effect of over 35% in size
Outline: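 HUV-EC-C normal human vascular endothelial cells, 1000 cells/well, pre-incubated 5 hr at 37 °C, then exposed to compounds for 40 hr at 37 °C in complete medium. Viability measured as intracellular ATP by CellTiter-Glo luminescence; AC50 from Hill fits.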

[5] = Cell Viability - H-4-II-E (AID 543); also: % is scaled to controls: 0 for no effect and ±100 for the full control effect; nearly all actives have a fitted effect of over 35% in size
Outline: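 Rat hepatoma H-4-II-E cells (1500/well) were plated, incubated 5 hr at 37 °C, then exposed to compounds for 40 hr at 37 °C. Cellular ATP was read by CellTiter-Glo luminescence; AC50 came from Hill-equation fits of concentration-response data.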

[6] = Cell Viability - Renal Proximal Tubule (AID 545); conditions: renal proximal tubule cells viability, primary cells of rat origin; activity change, negative = cytotoxicity: at 91.7 µM (top of the series); also: nearly all actives have a fitted effect of over 40% in size
Outline: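 Primary rat renal proximal tubule cells (1000/well) were treated with compounds for 40 hr at 37 °C in complete medium. Intracellular ATP was measured by CellTiter-Glo luminescence, and AC50 values came from Hill-equation fits of concentration-response data.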

[7] = Cell Viability - Mesenchymal (AID 546); conditions: mesenchymal cells viability, qHTS; activity change, negative = cytotoxicity: at 91.7 µM (top of the series);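 also: cells exposed to compound for 40 hours before reading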
Outline: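 AC50 values reflect the drop in intracellular ATP in a human kidney mesenchymal line derived from normal glomeruli. Treatment lasts 40 hr at 37 °C in complete medium, and the signal comes from CellTiter-Glo luminescence.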

[8] = Cellular Toxicity (caspase-3) HUV-EC-C (AID 656)
Outline: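 HUV-EC-C endothelial cells, 1000/well, were pre-incubated 5 hr at 37°C, then exposed to compounds for 16 hr at 37°C. Caspase-Glo 3/7 luminescence was read after 20 min at room temperature. AC50 came from Hill fits, normalized to DMSO and 100 uM tamoxifen.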

[9] = Cellular Toxicity (caspase-3) SHSY5Y (AID 657)
Outline: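 SH-SY5Y human neuroblastoma cells (1500/well) were treated with compounds for 16 h at 37 °C, then Caspase-Glo 3/7 luminescence was read after 1 h at room temperature. Data normalized to DMSO and 10 uM staurosporine; AC50 from Hill fits.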

[10] = Cellular Toxicity (caspase-3) BJ (AID 658);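 also: 0% = DMSO basal and 100% = 10 µM staurosporine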
Outline: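 Readout: Caspase-Glo 3/7 luminescence increase in BJ cells after 16 hr treatment at 37 °C. Staurosporine and tamoxifen served as positive controls; AC50 values came from Hill modelling of data normalized to DMSO and 10 uM staurosporine.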

[11] = Cellular Toxicity (caspase-3) MRC-5 (AID 659);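 also: 0% = DMSO basal and 100% = 10 µM staurosporine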
Outline: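 Concentration-dependent caspase 3/7 activation is measured in human normal lung fibroblasts (MRC-5) following 16-hour treatment. AC50 values come from standard Hill-equation modeling of luminescence normalized to DMSO and 10 uM staurosporine.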

[12] = Cellular Toxicity (caspase-3) Mesangial (AID 660); conditions: Potency: caspase-3 activation;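 also: cells exposed to compound for 16 h before the caspase read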
Outline: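 Human renal glomerular mesangial cells (1000/well) were treated with compounds for 16 h at 37 °C in complete medium, then caspase 3/7 activity was read by Caspase-Glo luminescence. Data were normalized to DMSO and 100 uM tamoxifen; AC50 from Hill fits.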

[13] = Cellular Toxicity (caspase-3) H-4-II-E (AID 663); conditions: H-4-II-E rat hepatoma, scaled: DMSO 0%, 100 µM tamoxifen 100%; at 92.2 µM (top of the series);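 also: cells exposed to compound for 16 hr before readout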
Outline: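 Apoptosis induction is scored as increased luminescence from caspase 3/7 substrate cleavage in rat hepatoma H-4-II-E cells exposed to compound for 16 hr. Activity is scaled between DMSO and 100 uM tamoxifen.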

[14] = Cellular Toxicity (caspase-3) Hek293 (AID 664); conditions: HEK293 caspase-3 activation, DMSO = 0%, 100 µM tamoxifen = 100%; at 92.2 µM (top of the series);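 also: cells exposed to compound for 16 h at 37 °C before readout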
Outline: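 HEK293 cells were exposed to compounds in complete medium for 16 hr at 37 °C, then caspase-3/7 activity was read by Caspase-Glo 3/7 luminescence after 20 min at room temperature. Data normalized to DMSO and 100 uM tamoxifen; AC50 from Hill fits.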

[15] = Cellular Toxicity (caspase-3) N2a (AID 665); conditions: Potency: caspase-3 activation;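 also: compound exposure lasted 16 h at 37 °C before readout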
Outline: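 Mouse N2a neuroblastoma cells (1500/well) were treated with compounds for 16 h at 37 °C, then caspase-3/7 activity was read by Caspase-Glo luminescence after 1 h at room temperature. Data were normalized to DMSO and 10 uM staurosporine; AC50 from Hill fits.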

[16] = Cellular Toxicity (caspase-3) NIH 3T3 (AID 666);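 also: caspase signal read after 16 h compound exposure; 0% = DMSO basal and 100% = 100 µM tamoxifen stimulation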
Outline: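 Mouse NIH 3T3 fibroblasts (1000 cells/well) were treated with compound for 16 hr at 37°C in complete medium; caspase-3/7 activity was read by Caspase-Glo luminescence. Normalized to DMSO and 100 uM tamoxifen; AC50 from Hill fits.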

[17] = target: Glucocorticoid receptor (Homo sapiens) (UniProt P04150); assay: GR-GFP Redistribution (AID 450;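 active = compounds whose dose series gives a full or clear partial fitted curve of increased nuclear translocation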; also: potency is read from the fitted curve at half-maximal effect); conditions: U2OS GR-GFP nuclear translocation, laser cytometry, 2 h
[18] = target: Glucocorticoid receptor (Homo sapiens) (UniProt P04150); assay: GR-EFC Redistribution (AID 451; calls by dose curve; also: potency is read from the fitted curve at half-maximal effect); conditions: CHO-K1 GR-EFC translocation, beta-gal luminescence, 2 h
Outline: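 Translocation of GR-ED fusion to nuclear EA restores b-gal, read by luminescence after 1 h room-temperature detection. Engineered CHO-K1 biosensor cells, 1,000/well, exposed 2 h at 37 C to titrations up to 46 uM final.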

[19] = target: 3',5'-cyclic-AMP phosphodiesterase 4B (Homo sapiens) (UniProt Q07343); assay: qHTS Assay for Inhibitors of PDE-IV (AID 607; active = well fitted activation curve with a large enough effect in the main read-out, with a control signal flat, not every such curve was filed as active; also: % of control where 0% means no effect)
Outline: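 ACTOne HEK293 cells carry a modified cAMP-gated CNG channel and express endogenous PDE4; plated 1000 cells/well, compounds up to 22.9 uM final. Membrane-potential dye fluorescence (ex 535/em 590) was read; parental cells received 10 uM forskolin + 100 uM RO 20-1724.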

3',5'-cyclic-AMP phosphodiesterase 4B (Homo sapiens), sequence (Q07343 whole entry, looked up): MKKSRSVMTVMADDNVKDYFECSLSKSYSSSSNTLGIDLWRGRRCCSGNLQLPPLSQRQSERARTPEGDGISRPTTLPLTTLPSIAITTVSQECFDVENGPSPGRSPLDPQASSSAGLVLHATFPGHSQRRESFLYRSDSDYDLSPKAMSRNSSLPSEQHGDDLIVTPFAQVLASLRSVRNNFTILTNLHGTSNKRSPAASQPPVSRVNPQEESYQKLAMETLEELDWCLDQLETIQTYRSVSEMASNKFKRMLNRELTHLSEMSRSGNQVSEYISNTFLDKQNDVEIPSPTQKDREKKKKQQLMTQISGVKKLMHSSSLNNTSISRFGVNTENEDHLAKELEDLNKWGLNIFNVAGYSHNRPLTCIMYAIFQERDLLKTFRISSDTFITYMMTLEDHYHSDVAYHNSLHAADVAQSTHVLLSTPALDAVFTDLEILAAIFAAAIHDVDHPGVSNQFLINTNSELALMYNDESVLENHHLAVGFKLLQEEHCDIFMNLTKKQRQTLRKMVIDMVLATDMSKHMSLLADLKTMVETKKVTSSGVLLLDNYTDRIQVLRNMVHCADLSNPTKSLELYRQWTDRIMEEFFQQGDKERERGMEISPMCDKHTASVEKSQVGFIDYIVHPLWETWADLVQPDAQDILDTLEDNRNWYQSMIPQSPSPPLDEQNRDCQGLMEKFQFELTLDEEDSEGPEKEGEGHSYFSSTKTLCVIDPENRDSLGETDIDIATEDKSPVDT
Glucocorticoid receptor (Homo sapiens), sequence (P04150 whole entry, looked up, the tested form may be a part): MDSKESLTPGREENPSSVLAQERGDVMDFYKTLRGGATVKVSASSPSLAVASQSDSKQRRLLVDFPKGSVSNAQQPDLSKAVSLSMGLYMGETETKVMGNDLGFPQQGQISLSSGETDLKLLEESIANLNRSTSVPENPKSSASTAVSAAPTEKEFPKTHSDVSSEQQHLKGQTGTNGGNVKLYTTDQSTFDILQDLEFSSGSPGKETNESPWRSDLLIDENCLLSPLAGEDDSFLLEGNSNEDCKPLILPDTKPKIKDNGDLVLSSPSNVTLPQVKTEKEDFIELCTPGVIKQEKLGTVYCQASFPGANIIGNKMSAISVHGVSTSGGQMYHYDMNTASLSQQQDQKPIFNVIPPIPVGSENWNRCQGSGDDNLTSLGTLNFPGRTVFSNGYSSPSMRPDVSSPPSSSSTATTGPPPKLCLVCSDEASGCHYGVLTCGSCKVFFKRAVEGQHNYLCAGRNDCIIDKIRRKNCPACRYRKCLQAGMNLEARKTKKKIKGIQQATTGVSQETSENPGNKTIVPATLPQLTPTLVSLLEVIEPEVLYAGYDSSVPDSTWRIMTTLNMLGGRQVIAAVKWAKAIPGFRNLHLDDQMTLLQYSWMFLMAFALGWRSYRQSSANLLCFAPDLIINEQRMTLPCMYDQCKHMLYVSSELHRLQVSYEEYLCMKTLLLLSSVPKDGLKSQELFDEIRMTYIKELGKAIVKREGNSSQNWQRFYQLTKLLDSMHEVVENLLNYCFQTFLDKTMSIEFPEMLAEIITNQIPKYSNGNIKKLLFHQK

O=C(O)/C=C\C(=O)O
inactive: Potency [1] | Potency [2] | Potency [3] | Potency [4] | Potency [5] | activity change, negative = cytotoxicity [6] -6.17% | Potency [7] | outcome [8] | outcome [9] | outcome [10] | outcome [11] | Potency [12] | caspase-3 activation [13] 0.648% | caspase-3 activation [14] -1.35% | Potency [15] | Potency [16]

CN1CCC[C@H]1c1cccnc1
inactive: Potency [1] | Potency [2] | Potency [3] | Potency [4] | Potency [5] | activity change, negative = cytotoxicity [6] 3.04% | Potency [7] | outcome [8] | outcome [9] | outcome [10] | outcome [11] | Potency [12] | caspase-3 activation [13] -0.172% | caspase-3 activation [14] 1.08% | Potency [15] | Potency [16]

c1ccc2sc(SSc3nc4ccccc4s3)nc2c1
inactive: Potency [1] | Potency [2] | Potency [3] | Potency [4] | Potency [5] | activity change, negative = cytotoxicity [6] -1.46% | Potency [7] | outcome [8] | outcome [9] | outcome [10] | outcome [11] | Potency [12] | caspase-3 activation [13] -0.551% | caspase-3 activation [14] 2.01% | Potency [15] | Potency [16]

CCCCCCCCCCCCCCCCCC(=O)O
inactive: Potency [1] | Potency [2] | Potency [3] | Potency [4] | Potency [5] | activity change, negative = cytotoxicity [6] -6.5% | Potency [7] | outcome [8] | outcome [9] | outcome [10] | outcome [11] | Potency [12] | caspase-3 activation [13] -0.546% | caspase-3 activation [14] 0.144% | Potency [15] | Potency [16]

COc1cc(OC)c(/C=C2/C(=O)Nc3ccccc32)c(OC)c1
inactive: Potency [17] > 46 µM | Potency [18] > 46 µM | Potency [1] | outcome [19]

O=C(O)c1cc(O)c(O)c(O)c1
inactive: Potency [1] | Potency [2] | Potency [4] | activity change, negative = cytotoxicity [6] -19.1% | outcome [8] | outcome [9] | outcome [10] | outcome [11] | Potency [12] | caspase-3 activation [13] -0.904% | caspase-3 activation [14] -9.64% | Potency [15] | Potency [16]
active: activity change, negative = cytotoxicity [3] -98.1%

Nc1nc2ccc([N+](=O)[O-])cc2s1
inactive: Potency [1] | Potency [4] | Potency [7] | outcome [8] | outcome [9] | outcome [10] | outcome [11] | Potency [12] | caspase-3 activation [13] -1.1% | caspase-3 activation [14] -4.39% | Potency [15] | Potency [16]

CC(C)NC[C@H](O)COc1cccc2[nH]ccc12
inactive: Potency [17] > 46 µM | Potency [18] > 46 µM | Potency [1] | outcome [19]

COc1ccccc1CNCCCCCCNCCCCCCCCNCCCCCCNCc1ccccc1OC
inactive: Potency [17] > 46 µM | Potency [18] > 46 µM | Potency [1]

COc1ccccc1N1CCN(CCN(C(=O)c2ccc(I)cc2)c2ccccn2)CC1
inactive: Potency [17] > 46 µM | Potency [18] > 46 µM | Potency [1] | outcome [19]

N=c1ccn2c(n1)O[C@H]1[C@H](O)[C@@H](CO)O[C@H]12
inactive: Potency [17] > 46 µM | Potency [18] > 46 µM | Potency [1] | outcome [19]

O=Nc1ccc2oc(=O)ccc2c1
inactive: Potency [17] > 46 µM | Potency [18] > 46 µM | Potency [1]

O=c1cc(-c2ccccc2)oc2ccccc12
inactive: Potency [1] | Potency [2] | Potency [4] | outcome [8] | outcome [9] | outcome [10] | outcome [11] | Potency [12] | caspase-3 activation [13] -0.716% | caspase-3 activation [14] -5.01% | Potency [15] | Potency [16]
